This is part of a sample that, as a whole, favours compounds with a hit. Of some 79,000 tested, about 15% had one in any assay. The source made the active and inactive calls. Rule as the data show it: active = growth inhibition above about 70%; inactive = the rest.
Assay: NCI Yeast Anticancer Drug Screen. Data for the mlh1 strain (AID 171);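 also: 0% = growth of vehicle-treated control cultures of the same strain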
Details: S. cerevisiae mlh1 strain growth inhibition, active compounds read high
Method: Growth inhibition of yeast strains with defined genetic alterations is measured as a screen for potential anti-cancer activity. Selected strains with alterations in DNA damage repair or cell cycle control were exposed to compounds and growth inhibition was measured relative to vehicle treated controls. The strain used in this assay is mlh1

Measured: growth inhibition

O=C1C=CC(=Nc2ccc3c(c2)Cc2cc(NC(=O)C(F)(F)F)ccc2-3)O1
active: at 100.0 µM 98%
inactive: at 1.2 µM 3% | at 3.7 µM 9% | at 11.0 µM 22% | at 33.0 µM 39%

N#CC(C(=O)Nc1ccccc1)C1=C(Cl)C(=O)c2ccccc2C1=O (stereo not given)
inactive: at 1.2 µM -3% | at 3.7 µM 41%
active: at 11.0 µM 98% | at 33.0 µM 97% | at 100.0 µM 97%

Cc1[nH]c2ccccc2c1C(c1ccc(N)cc1)c1c(C)[nH]c2ccccc12
inactive: at 1.2 µM 1% | at 3.7 µM -1% | at 11.0 µM -2% | at 33.0 µM 0% | at 100.0 µM 50%

O=C(O)C1CCCCC1c1c2ccc(=O)c(O)c-2oc2c(O)c(O)ccc12 (stereo not given)
inactive: at 1.2 µM -30% | at 3.7 µM -9% | at 11.0 µM -33% | at 33.0 µM 38%
active: at 100.0 µM 74%

CC1(C)C(=O)OC(n2cc(F)c(=O)[nH]c2=O)C1=O (stereo not given)
inactive: at 1.2 µM -14% | at 3.7 µM -15% | at 11.0 µM -2% | at 33.0 µM 19% | at 100.0 µM 49%

CCN(CC)C(C)(C)C(=O)/C=C/c1ccccc1
inactive: at 1.2 µM 2% | at 3.7 µM 2% | at 11.0 µM 3% | at 33.0 µM 3% | at 100.0 µM 5%

COC(=O)CSSCc1ccc([N+](=O)[O-])cc1
active: at 100.0 µM 99%
inactive: at 1.2 µM -4% | at 3.7 µM 9% | at 11.0 µM 31% | at 33.0 µM 67%

Oc1ccc2ccccc2c1C(c1ccc(Cl)cc1)c1c(O)ccc2ccccc12
active: at 100.0 µM 85%
inactive: at 1.2 µM -41% | at 3.7 µM -25% | at 11.0 µM -32% | at 33.0 µM 26%

— PubChem BioAssay (NCI)
